Compound activity (PubChem)
Sampled rows, rich in hits. Any-hit rate of the full collection: about 1.9%.
MsrA inh = bovine MsrA enzyme inhibitors, primary screen, biochemical, absorbance, HTS; Methionine sulfoxide reductase A (Bos taurus); purified bovine MsrA, absorbance read-out; hit rate 0.75% among 360,000; inhibition, % at 15.5 µM; in the data active means inhibition above about 4.5%
HTR5A inv ctr = HTR5A inverse agonists in luminescence cell assay, primary screen, counter-screen for OPRM1-OPRD1 heterodimer inverse agonist project, full-deck HTS; inhibition, % at 9.3 µM; 5-hydroxytryptamine receptor 5A (Homo sapiens), P47898; hit rate 0.083% among 340,000; HTR5A cell line, inverse agonism; in the data active means inhibition mostly above about 23%, no sharp cut-off; inactive means mostly below about 18%
Target sequence (P47898 whole entry, looked up): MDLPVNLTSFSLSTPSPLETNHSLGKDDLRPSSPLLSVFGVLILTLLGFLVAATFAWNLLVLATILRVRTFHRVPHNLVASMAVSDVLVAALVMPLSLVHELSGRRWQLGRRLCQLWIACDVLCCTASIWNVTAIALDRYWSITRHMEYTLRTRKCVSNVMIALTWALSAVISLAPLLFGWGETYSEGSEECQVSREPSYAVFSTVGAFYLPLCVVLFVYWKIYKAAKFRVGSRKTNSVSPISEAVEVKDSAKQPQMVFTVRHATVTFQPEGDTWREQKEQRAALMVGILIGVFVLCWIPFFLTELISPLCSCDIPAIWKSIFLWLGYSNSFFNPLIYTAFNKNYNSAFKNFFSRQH
MOR-DOR inv ag = inverse agonists of MOR-DOR heterodimerization, primary screen, cell-based, luminescence. hit rate 0.21% among 340,000. Mu-type opioid receptor (Homo sapiens) + Delta-type opioid receptor (Homo sapiens), …. cell-based MOR-DOR heterodimer luminescence, inverse agonism. AID 504357, 2011. inhibition, % at 9.3 µM; in the data active means inhibition above about 22%, passing the limit was not always enough
bovine MsrA act = bovine MsrA enzyme activators, primary screen, biochemical, absorbance, HTS | purified bovine MsrA, absorbance read-out | activation, % at 10.6 µM | hit rate 0.3% among 360,000; in the data active means activation above about 7.5%
OPRM1-OPRD1 ag = agonists of OPRM1-OPRD1 heterodimerization, primary screen, cell-based, luminescence; Mu-type opioid receptor (Homo sapiens) + Delta-type opioid receptor (Homo sapiens), …; cells; activation, % at 9.3 µM; hit rate 0.3% among 340,000; in the data active means activation above about 18%
HTR5A ag ctr = HTR5A agonists in luminescence cell assay, primary screen, counter-screen for OPRM1-OPRD1 heterodimer agonist project, full-deck HTS; activation, % at 9.3 µM; cell-based; hit rate 0.61% among 340,000; AID 504692, 2011; in the data active means activation mostly above about 9.5%, no sharp cut-off; inactive means mostly below about 7.6%
Hits are given with their value.

Cc1cccc(CC2S/C(=N/N=C/c3ccco3)N(c3ccccc3)C2=O)c1 (stereo not given) was read as MsrA inh inactive, HTR5A inv ctr inactive, MOR-DOR inv ag inactive, bovine MsrA act inactive, OPRM1-OPRD1 ag inactive and HTR5A ag ctr 14.
`C=CCNC(=O)/C(=C\C=C\c1ccccc1)NC(=O)c1ccccc1Cl` gave MsrA inh inactive, HTR5A inv ctr inactive, MOR-DOR inv ag inactive, bovine MsrA act inactive, OPRM1-OPRD1 ag inactive and HTR5A ag ctr inactive.
`CCOC(=O)N[C@H](C(=O)N1CCC[C@H]1C(=O)NCCc1ccccc1Cl)c1ccccc1` gave MsrA inh inactive.
`C=C1[C@@H](C)CN[C@@H]1CCO` gave MsrA inh inactive.
OCCN1CCN(c2ncnc3c2c(-c2ccccc2)cn3-c2ccc(F)cc2)CC1 was read as MsrA inh inactive, HTR5A inv ctr 44, MOR-DOR inv ag 45, bovine MsrA act inactive, OPRM1-OPRD1 ag inactive and HTR5A ag ctr inactive.
`O=C(N/N=C/c1ccccn1)c1ccc(NC(=O)c2ccc(F)cc2)cc1` gave MsrA inh inactive, HTR5A inv ctr inactive, MOR-DOR inv ag inactive, bovine MsrA act inactive, OPRM1-OPRD1 ag inactive and HTR5A ag ctr 14.
Cc1ccc(/C=C2\SC(N3CCCC3)=NC2=O)cc1 was read as MsrA inh 4.6.
Screening c1ccc2nc3c(nc2c1)CCCC3 returned MsrA inh inactive, HTR5A inv ctr inactive, MOR-DOR inv ag inactive, bovine MsrA act inactive, OPRM1-OPRD1 ag inactive and HTR5A ag ctr inactive.
Screening Cc1ccc(NC(=O)CN2CCN(c3ccccn3)CC2)cc1S(=O)(=O)N(C)C returned MsrA inh inactive, HTR5A inv ctr inactive, MOR-DOR inv ag inactive, bovine MsrA act inactive, OPRM1-OPRD1 ag inactive and HTR5A ag ctr 9.4.
Screening Cn1cc(CCOCc2ccc(Br)cc2)c2ccccc21 returned MsrA inh inactive.
Screening CCc1cc2c(nc1CC)CCCN2S(=O)(=O)c1ccccc1C returned MsrA inh inactive.
Screening Cc1c(CCOC(=O)c2cc([N+](=O)[O-])cc([N+](=O)[O-])c2)sc[n+]1CC(=O)c1ccccc1 returned MsrA inh inactive, HTR5A inv ctr inactive, MOR-DOR inv ag inactive, bovine MsrA act inactive, OPRM1-OPRD1 ag inactive and HTR5A ag ctr inactive.
Screening O=C(N/N=C/c1ccccn1)c1ccc(NC(=O)c2ccccc2Cl)cc1 returned MsrA inh inactive, HTR5A inv ctr inactive, MOR-DOR inv ag inactive, bovine MsrA act inactive, OPRM1-OPRD1 ag inactive and HTR5A ag ctr inactive.
For CC(C)CNC(=O)COC(=O)c1c2c(nc3ccccc13)/C(=C\c1cccs1)CC2 the results were MsrA inh inactive, HTR5A inv ctr inactive, MOR-DOR inv ag inactive, bovine MsrA act inactive, OPRM1-OPRD1 ag 21 and HTR5A ag ctr inactive.
For CN(C)c1ccc(-c2nnc(-c3ccccc3F)o2)cc1 the results were MsrA inh 4.6, HTR5A inv ctr inactive, MOR-DOR inv ag inactive, bovine MsrA act inactive, OPRM1-OPRD1 ag inactive and HTR5A ag ctr inactive.
`CCOC(=O)c1ccc(NC(=O)c2cccc(S(=O)(=O)N3CCN(C(C)=O)CC3)c2)cc1` gave MsrA inh inactive, HTR5A inv ctr inactive, MOR-DOR inv ag inactive, bovine MsrA act inactive, OPRM1-OPRD1 ag inactive and HTR5A ag ctr 12.
For Cc1cc(C)cc(OCC(=O)OC/C(O)=C(\C#N)c2nc3ccccc3[nH]2)c1 the results were MsrA inh inactive, HTR5A inv ctr inactive, MOR-DOR inv ag inactive, bovine MsrA act inactive, OPRM1-OPRD1 ag 40 and HTR5A ag ctr 23.
Screening COC(=O)c1c(NC(=O)CCC(=O)O)sc2c1CCCCC2 returned MsrA inh inactive, HTR5A inv ctr inactive, MOR-DOR inv ag inactive, bovine MsrA act inactive, OPRM1-OPRD1 ag inactive and HTR5A ag ctr 14.
`CCOC(=O)CSc1nnc(Cn2c(=O)sc3ccccc32)n1C` gave MsrA inh inactive, HTR5A inv ctr inactive, MOR-DOR inv ag inactive, bovine MsrA act inactive, OPRM1-OPRD1 ag inactive and HTR5A ag ctr 11.
CC(C)CNc1cccc2c1S(=O)(=O)N[C@@H](CC(C)C)CO2 was read as MsrA inh inactive.
CCN(CC)c1nc(N)c2c(N)nc3c(c2c1C#N)CC(c1ccccc1)O3 (stereo not given) was read as MsrA inh 6.3, HTR5A inv ctr inactive, MOR-DOR inv ag inactive, bovine MsrA act inactive, OPRM1-OPRD1 ag inactive and HTR5A ag ctr inactive.
COc1ccccc1NC(=O)N(C)C[C@H]1OCc2cn(nn2)CCCC(=O)N([C@H](C)CO)C[C@@H]1C was read as MsrA inh inactive.
For C[C@H]1CNC(=O)c2c(C(=O)N3CCN(c4ccccc4)CC3)ncn21 the results were MsrA inh inactive.
`CCOC(=O)C1CCN(C2=NC(=O)/C(=C/c3ccc(OC)c(OC)c3)S2)CC1` gave MsrA inh inactive, HTR5A inv ctr inactive, MOR-DOR inv ag inactive, bovine MsrA act inactive, OPRM1-OPRD1 ag inactive and HTR5A ag ctr inactive.
`CN1/C(=C\C=C(C#N)C#N)C(C)(C)c2ccccc21` gave MsrA inh inactive, HTR5A inv ctr inactive, MOR-DOR inv ag inactive, bovine MsrA act inactive, OPRM1-OPRD1 ag inactive and HTR5A ag ctr inactive.
Screening CC(=O)Nc1ccc(-c2ccnc3c2CC(C)(C(=O)Nc2ccc(F)c(Cl)c2)O3)cc1 (stereo not given) returned MsrA inh inactive and bovine MsrA act inactive.
`O=C(N/N=C/c1cn(-c2ccccc2)nc1-c1cc2ccccc2o1)c1ccccc1Br` gave MsrA inh inactive, HTR5A inv ctr inactive, MOR-DOR inv ag inactive, bovine MsrA act inactive, OPRM1-OPRD1 ag inactive and HTR5A ag ctr inactive.
CCCCn1c(SCC(=O)Nc2sc3c(c2C(N)=O)CCC3)nnc1-c1ccccc1 was read as MsrA inh inactive, HTR5A inv ctr inactive, MOR-DOR inv ag inactive, bovine MsrA act inactive, OPRM1-OPRD1 ag inactive and HTR5A ag ctr 14.
Screening O=C(NC(=S)Nc1c(Cl)ccc2nsnc12)c1ccccc1F returned MsrA inh inactive, HTR5A inv ctr inactive, MOR-DOR inv ag inactive, bovine MsrA act inactive, OPRM1-OPRD1 ag inactive and HTR5A ag ctr 10.
